The values below come from PubChem BioAssay.

Test [1] is described as follows: binders of probe aFSTL3 on microarray, primary screen, stem cell growth factor project, biochemical, small-molecule microarray, fluorescence 635/667 (AID 1064).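 Further: measures binding of the biotinylated anti-FSTL3 antibody to printed compounds.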 As to conditions: higher = more signal.
Test [2] is described as follows: binders from COS7 lysate, DM2A8 probe, primary screen, torsin A project, cell lysate, small-molecule microarray, fluorescence 635/667 (AID 1065). The conditions noted are these: higher = more signal, COS7 lysate expressing mutant human TOR1A.
A short description of test [3]: binders of probe aFGF2 on microarray, primary screen, stem cell growth factor project, biochemical, small-molecule microarray, fluorescence 635/667 (AID 1067).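 Further: measures binding of biotinylated aFGF2 protein to printed compounds on slides; z-score merges feature fluorescence and signal-to-noise across triplicate slides.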 The conditions noted are these: higher = more signal.
Test [4] can be described thus: binders of probe aFGF10 on microarray, primary screen, stem cell growth factor project, biochemical, small-molecule microarray, fluorescence 635/667 (AID 1071).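 Further: score merges 667 nm spot intensity and signal to noise from triplicate slides.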 The conditions noted are these: higher = more signal.
The target of test [5] is Neurogenic locus notch homolog protein 2 (Homo sapiens) (UniProt Q04721). Nature of the test: Notch2 binders on small-molecule microarrays, primary screen, biochemical, small-molecule microarray, 635 nm fluorescence, stem cell growth factors (AID 1073). The conditions noted are these: Notch2 binding, higher = more signal.
The target in test [6] is Pro-neuregulin-1, membrane-bound isoform (Homo sapiens) (UniProt Q02297). Nature of the test: NRG1 binders on small-molecule microarrays, primary screen, psychiatric disease protein project, biochemical, small-molecule microarray, fluorescence 635/667 (AID 1075).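 Further: score combines 667 nm spot fluorescence with signal to noise.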 The conditions noted are these: NRG1 binding, 635 nm fluorescence, higher = more signal.
Chain of Pro-neuregulin-1, membrane-bound isoform (Homo sapiens) (Q02297 whole entry, looked up, the tested form may be a part, canonical isoform): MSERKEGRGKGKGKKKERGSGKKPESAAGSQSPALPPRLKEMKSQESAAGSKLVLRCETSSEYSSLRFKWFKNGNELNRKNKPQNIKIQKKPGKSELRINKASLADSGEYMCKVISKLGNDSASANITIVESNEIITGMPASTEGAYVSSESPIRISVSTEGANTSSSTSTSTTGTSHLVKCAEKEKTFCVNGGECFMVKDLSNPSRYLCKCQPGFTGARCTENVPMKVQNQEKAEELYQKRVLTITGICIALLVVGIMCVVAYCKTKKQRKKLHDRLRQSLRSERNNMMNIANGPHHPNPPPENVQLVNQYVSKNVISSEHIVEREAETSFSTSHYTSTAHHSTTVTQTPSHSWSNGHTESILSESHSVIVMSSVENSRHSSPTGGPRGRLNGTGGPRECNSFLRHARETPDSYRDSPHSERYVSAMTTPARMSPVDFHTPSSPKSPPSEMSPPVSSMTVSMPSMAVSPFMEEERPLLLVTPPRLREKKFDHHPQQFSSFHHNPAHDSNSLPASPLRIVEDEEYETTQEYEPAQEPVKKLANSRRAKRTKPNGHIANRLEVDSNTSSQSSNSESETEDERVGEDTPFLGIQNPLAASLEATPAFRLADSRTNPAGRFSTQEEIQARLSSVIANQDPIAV
Test [7] concerns Neuregulin-1 EGF-like domain. Nature of the test: binders of neuregulin-1 EGF-like domain, primary screen, biochemical, small-molecule microarray, 635 nm fluorescence (AID 1081).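 Further: binding of the protein to compounds printed on small-molecule microarray slides.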 The conditions noted are these: small-molecule microarray binding, higher = more signal.
Test [8] can be described thus: FRG1 promoter luciferase signal modulators, primary screen, FRG1 inhibition for FSHD, cell-based, C2C12 myotubes, firefly/Renilla luciferase, luminescence (AID 1084). The conditions noted are these: higher = more signal, called active from +8 up or from −8 down.
A short description of test [9]: binders of probe aFST on microarray, primary screen, stem cell growth factor project, biochemical, small-molecule microarray, fluorescence 635/667 (AID 1086).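 Further: score merges 667 nm fluorescence with signal-to-noise of each printed compound spot.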 As to conditions: higher = more signal.
Test [10] in a line: binders of probe aHhip on microarray, primary screen, stem cell growth factor project, biochemical, small-molecule microarray, fluorescence 635/667 (AID 1087).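 Further: score merges spot fluorescence at 667nm with spot signal to noise ratio.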 The conditions noted are these: higher = more signal.
Test [11] concerns PRMT1 (protein arginine N-methyltransferase 1). Nature of the test: PRMT1 binders on small-molecule microarrays, primary screen, biochemical, small-molecule microarray, 635 nm fluorescence (AID 1088).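 Further: binding of Prmt1 protein to compounds spotted on small-molecule microarray slides.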 As to conditions: small-molecule microarray binding, higher = more signal.
A short description of test [12]: yeast growth modulation, basal conditions, primary screen, YJM789 clinical isolate, OD600, 24 h (AID 1089).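 Further: growth of clinical yeast isolate S. cerevisiae YJM 789 seeded 1000 cells per well; test concentration not given here.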 The conditions noted are these: S. cerevisiae YJM789 growth, higher = more signal, called active from +8 up or from −8 down.
Test [13] in a line: fission yeast growth modulation, primary screen, strain 972, OD600, 24 h, no modulator (AID 1090).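 Further: basal condition with compound alone and no growth modifier present; test concentration not given here.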 The conditions noted are these: S. pombe 972 growth, higher = more signal, called active from +8 up or from −8 down.
A short description of test [14]: S. cerevisiae growth modulation with rapamycin, primary screen, strain BY4716, OD600, 96 h (AID 1091). Further: test concentration not given here. The conditions noted are these: higher = more signal, called active from +8 up or from −8 down.
Test [15] addresses Torsin-1A-interacting protein 2 (Homo sapiens) (UniProt Q8NFQ8). Description: LULL1 binders on small-molecule microarray, primary screen, cell lysate, human LULL1 lysate, 635/667 nm fluorescence (AID 1092).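 Further: score merges per-feature 667 nm fluorescence with signal-to-noise.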 As to conditions: hLULL1 lysate binding, 635 nm fluorescence, higher = more signal.
Test [16] in a line: E. coli growth modulation, two-sided OD650, primary screen, E. coli filamentation project, strain DRC41, 24 h (AID 1093).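 Further: MC1000 strain lacking acrAB efflux and sulA so SOS filamentation is blocked; test concentration not given here.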 As to conditions: OD650, 24 h, higher = more signal, called active from +8 up or from −8 down.
Test [17] can be described thus: small-molecule microarray binders of probe aLefty2, primary screen, biochemical, biotinylated probe, 635/667 nm fluorescence (AID 1094).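 Further: score merges spot fluorescence near 667 nm with spot signal-to-noise ratio.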 As to conditions: higher = more signal.
Test [18] deals with Noggin (protein binding on small-molecule microarray). Description: Noggin binders on small-molecule microarray, primary screen, biochemical, 635/667 nm fluorescence (AID 1095).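 Further: score merges 667 nm feature fluorescence with signal to noise over triplicate slides.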 As to conditions: 635 nm fluorescence, higher = more signal.
Test [19] addresses Neurogenic locus notch homolog protein 3 (Homo sapiens) (UniProt Q9UM47). Description: NOTCH3 binders on small-molecule microarray, primary screen, biochemical, 635/667 nm fluorescence (AID 1096). The conditions noted are these: NOTCH3 binding, 635 nm fluorescence, higher = more signal.
Test [20] in a line: small-molecule microarray binders of probe aEGFR, primary screen, biochemical, biotinylated probe, 635/667 nm fluorescence (AID 1097).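 Further: probe is a biotinylated anti-EGFR antibody binding compounds printed on slides; score combines fluorescence near 667 nm and signal to noise of each spot.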 As to conditions: higher = more signal.

SMILES strings stand for the structures. Calls of active or inactive are those of the source.

Chain of Neurogenic locus notch homolog protein 3 (Homo sapiens) (Q9UM47 whole entry, looked up): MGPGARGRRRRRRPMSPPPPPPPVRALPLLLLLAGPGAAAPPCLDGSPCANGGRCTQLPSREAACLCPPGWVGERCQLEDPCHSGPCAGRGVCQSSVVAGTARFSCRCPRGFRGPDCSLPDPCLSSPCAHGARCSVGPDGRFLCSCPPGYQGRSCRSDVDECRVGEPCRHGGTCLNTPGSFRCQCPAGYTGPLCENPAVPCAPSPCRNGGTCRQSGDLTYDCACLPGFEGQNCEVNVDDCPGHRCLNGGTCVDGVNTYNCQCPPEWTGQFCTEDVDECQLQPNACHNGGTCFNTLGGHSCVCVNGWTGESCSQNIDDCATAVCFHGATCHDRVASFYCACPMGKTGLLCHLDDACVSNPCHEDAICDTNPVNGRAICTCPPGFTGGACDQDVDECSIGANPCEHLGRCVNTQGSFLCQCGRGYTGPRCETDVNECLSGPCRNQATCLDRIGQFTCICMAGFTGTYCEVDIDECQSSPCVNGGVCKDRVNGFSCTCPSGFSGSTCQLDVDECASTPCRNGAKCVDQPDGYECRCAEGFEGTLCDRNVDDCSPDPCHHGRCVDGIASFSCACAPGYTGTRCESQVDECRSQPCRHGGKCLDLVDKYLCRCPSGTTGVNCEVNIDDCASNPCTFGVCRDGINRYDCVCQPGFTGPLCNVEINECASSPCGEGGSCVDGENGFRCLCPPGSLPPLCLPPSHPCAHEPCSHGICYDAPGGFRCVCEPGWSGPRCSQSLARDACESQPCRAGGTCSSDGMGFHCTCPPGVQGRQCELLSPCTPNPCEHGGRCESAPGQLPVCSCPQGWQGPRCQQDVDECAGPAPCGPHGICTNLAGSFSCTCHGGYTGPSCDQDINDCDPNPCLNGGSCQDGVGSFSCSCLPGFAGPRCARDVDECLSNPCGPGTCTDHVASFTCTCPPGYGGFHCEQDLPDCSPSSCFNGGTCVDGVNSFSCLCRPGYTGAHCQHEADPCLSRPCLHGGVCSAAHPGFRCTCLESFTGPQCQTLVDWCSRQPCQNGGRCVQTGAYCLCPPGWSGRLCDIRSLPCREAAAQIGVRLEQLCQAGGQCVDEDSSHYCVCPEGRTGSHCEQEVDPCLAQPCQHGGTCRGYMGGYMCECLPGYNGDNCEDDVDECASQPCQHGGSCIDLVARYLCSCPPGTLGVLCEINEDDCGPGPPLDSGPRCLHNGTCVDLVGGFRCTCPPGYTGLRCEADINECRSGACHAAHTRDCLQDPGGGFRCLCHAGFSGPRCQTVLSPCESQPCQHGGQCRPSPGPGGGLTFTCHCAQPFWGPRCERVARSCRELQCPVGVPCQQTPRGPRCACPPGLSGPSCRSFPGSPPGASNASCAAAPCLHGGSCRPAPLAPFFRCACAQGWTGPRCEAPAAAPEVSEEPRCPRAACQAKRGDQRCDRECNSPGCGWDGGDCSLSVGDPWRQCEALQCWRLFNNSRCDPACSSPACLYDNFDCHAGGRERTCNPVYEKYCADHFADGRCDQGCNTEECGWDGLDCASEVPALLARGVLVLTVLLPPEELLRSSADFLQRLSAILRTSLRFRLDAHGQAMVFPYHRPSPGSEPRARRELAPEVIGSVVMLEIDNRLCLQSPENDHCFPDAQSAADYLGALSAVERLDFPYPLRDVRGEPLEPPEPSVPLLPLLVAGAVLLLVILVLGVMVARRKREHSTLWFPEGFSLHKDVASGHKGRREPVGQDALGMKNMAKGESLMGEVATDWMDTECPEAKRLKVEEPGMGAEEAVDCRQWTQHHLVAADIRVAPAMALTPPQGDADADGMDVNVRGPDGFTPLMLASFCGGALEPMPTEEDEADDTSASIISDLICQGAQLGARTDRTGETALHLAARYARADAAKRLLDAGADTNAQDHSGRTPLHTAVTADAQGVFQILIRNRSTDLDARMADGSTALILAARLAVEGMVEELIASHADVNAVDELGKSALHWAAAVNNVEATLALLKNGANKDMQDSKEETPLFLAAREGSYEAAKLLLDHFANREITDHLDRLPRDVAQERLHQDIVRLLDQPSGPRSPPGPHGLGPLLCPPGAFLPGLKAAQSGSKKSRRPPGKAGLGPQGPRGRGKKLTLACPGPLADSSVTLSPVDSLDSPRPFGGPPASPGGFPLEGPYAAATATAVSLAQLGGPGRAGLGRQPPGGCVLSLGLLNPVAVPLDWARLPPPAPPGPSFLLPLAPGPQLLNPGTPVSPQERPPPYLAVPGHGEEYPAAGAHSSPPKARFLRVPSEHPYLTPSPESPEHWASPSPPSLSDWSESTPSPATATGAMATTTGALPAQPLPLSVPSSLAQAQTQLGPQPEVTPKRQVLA
Chain of Torsin-1A-interacting protein 2 (Homo sapiens) (Q8NFQ8 whole entry, looked up): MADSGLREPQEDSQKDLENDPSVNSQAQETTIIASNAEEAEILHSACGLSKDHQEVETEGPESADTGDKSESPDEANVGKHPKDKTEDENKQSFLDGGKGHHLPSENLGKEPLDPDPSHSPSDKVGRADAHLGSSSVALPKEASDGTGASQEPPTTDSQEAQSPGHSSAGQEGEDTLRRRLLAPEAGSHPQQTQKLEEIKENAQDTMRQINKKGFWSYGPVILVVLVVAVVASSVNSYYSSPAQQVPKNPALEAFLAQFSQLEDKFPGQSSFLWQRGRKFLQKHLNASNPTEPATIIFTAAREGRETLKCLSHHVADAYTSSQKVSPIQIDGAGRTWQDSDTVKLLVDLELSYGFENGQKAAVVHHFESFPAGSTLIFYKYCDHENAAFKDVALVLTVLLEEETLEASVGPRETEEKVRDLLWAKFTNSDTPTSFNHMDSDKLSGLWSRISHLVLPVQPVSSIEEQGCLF

In the case of `CO[C@H]1O[C@H](CO)[C@@H](OC(=O)Nc2ccccc2-c2ccccc2)[C@H](OC(=O)Nc2ccccc2)[C@H]1OC(=O)Nc1ccccc1`, the composite z-score in [1] is 0.164; in [2], 0.514; in test [3], -0.0067; in test [4], 1.25; in test [5], 1.48; in test [6], 1.55. For the same compound, the composite z-score was 1.33 in test [7]; 0.941 in test [9]; -0.0237 in test [10]; 1.54 in test [11]; 3.12 in test [15]; 0.208 in test [17]. Besides, the composite z-score came out at 1.2 in test [18], 1.1 in [19] and 0.0903 in test [20]. In addition, the z-score is 1.66 (inactive) in test [8]; 1.81 (inactive) in test [12]; 1.21 (inactive) in [13]; 5.33 (inactive) in [14]; 0.517 (inactive) in [16].

On to `N#Cc1ccc(NN2C(C(O)C3CC=CCC3)C=CC3C(=O)N(c4ccccc4)C(=O)C32)cc1` (stereo not given), for which the composite z-score in test [1] was 0.076; in test [2] it was -0.902; in test [3], -0.073; in test [4], 0.39; in test [5], 1.5; in test [6], 1.89. Also, the composite z-score is 1.29 in test [7]; 1.28 in test [9]; -0.0427 in test [10]; 0.995 in [11]; 3.5 in [15]; -0.0873 in test [17]. Moreover, the values for the composite z-score in [18], in [19] and in test [20] were 0.179, 1.1 and 0.0149, respectively. The z-score in test [8] was 0.474 (inactive); in [12], 0.609 (inactive); in [13], 0.773 (inactive); in test [14] it was 1.99 (inactive); in [16] it was -0.645 (inactive).

In the case of `COC(=O)C(CC#Cc1ccc2c(c1)[C@]1(C(=O)N2)[C@H](c2ccccc2OCCO)N2[C@H](c3ccccc3)[C@H](c3ccccc3)OC(=O)[C@H]2[C@@H]1C(=O)N1CCc2cc(OC)c(OC)cc2C1)C(=O)OC`, the composite z-score in [1] is -0.152; in test [2], 0.179; in [3] it was -0.0087; in test [4], 0.382; in test [5] it was 1.15; in test [6] it was 0.834. Also, the composite z-score in test [7] was 1.3; in test [9] it was 0.383; in test [10], -0.374; in test [11] it was 1.53; in test [15], 3.01; in test [17], -0.174. In addition, the composite z-score in test [18] was determined as 1.08; in [19] it was 1.09; in test [20], 0.0355. For the same compound, the z-score was -1.14 (inactive) in [8]; 2.1 (inactive) in test [12]; 1.13 (inactive) in test [13]; 4.27 (inactive) in test [14]; 0.463 (inactive) in test [16].

For `C=CCC(OC(C)=O)[C@@H]1[C@@H](N(Cc2cccc3ccccc23)C(=O)Cc2ccc(OC)cc2)c2cc(OCCCO)ccc2N1C(=O)c1ccc2ccccc2c1` (stereo not given in full), the composite z-score in test [1] is 0.175; in test [2], 0.737; in test [3] it was -0.052; in test [4] it was 0.113; in test [5] it was -0.451; in test [6], -0.0627. Further, the composite z-score is -0.805 in test [7]; 0.0737 in test [9]; -0.337 in [10]; 1.14 in test [11]; 1.06 in [15]; -0.0042 in test [17]. In addition, the composite z-score in test [18] is 0.115; in test [19], 0.373; in test [20], -0.0967. Besides, the z-score was -1.75 (inactive) in test [8]; -1.12 (inactive) in test [12]; 0.098 (inactive) in test [13]; -1.35 (inactive) in test [14]; 1.1 (inactive) in test [16].

As to `CCCCC(O)C1C=CC2C(=O)N(c3ccccc3)C(=O)C2N1Nc1ccc([N+](=O)[O-])cc1` (stereo not given), the composite z-score was 0.108 in test [1]; 0.0331 in test [2]; -0.0004 in test [3]; 0.531 in [4]; 1.06 in [5]; 1.58 in test [6]. In addition, the composite z-score in [7] is 1.35; in test [9], 1.27; in test [10] it was -0.154; in [11], 1.55; in test [15], 3.68; in test [17], -0.144. Besides, the composite z-score was 0.146 in [18], 1.11 in [19] and -0.0828 in [20]. For the same compound, the z-score in [8] is 0.456 (inactive); in test [12], -0.676 (inactive); in test [13], 0.429 (inactive); in [14] it was 0.154 (inactive); in [16] it was 0.916 (inactive).
